Results: the supplement of paper PMC10849652
About 7,900 targets were measured; listed, in parts, are those with a hit and a random draw of the rest. About 0.6% of all pairs of compound and target were hits.

Compound: c1cn2cc(-c3ccc4cn[nH]c4c3)nc(Nc3ccc(N4CCOCC4)cc3)c2n1 [entospletinib]
Assay: log2 fold change, soluble protein after heating vs DMSO (PISA); higher = thermal stabilisation; K562 cells, 10 uM, 30 min; active = over 0.2 and 3.5 SD of the protein, either way, in both replicates (recomputed)
How it was run: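 K562 cells (2×10^6 cells/mL) were treated with 10 μM compound for 30 min, and aliquots were heated for 3 min over 48°C-58°C. Pooled aliquots were extracted in PBS with 0.5% NP-40 at 4°C, and the supernatant after 21,000xg for 90 min was measured by TMTpro 16plex LC-MS/MS with channel sums equalised. Reported thermal stability, relative to control samples and from duplicates, is a log2 fold change.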

UniProt Q14978, sequence (Q14978 whole entry, looked up): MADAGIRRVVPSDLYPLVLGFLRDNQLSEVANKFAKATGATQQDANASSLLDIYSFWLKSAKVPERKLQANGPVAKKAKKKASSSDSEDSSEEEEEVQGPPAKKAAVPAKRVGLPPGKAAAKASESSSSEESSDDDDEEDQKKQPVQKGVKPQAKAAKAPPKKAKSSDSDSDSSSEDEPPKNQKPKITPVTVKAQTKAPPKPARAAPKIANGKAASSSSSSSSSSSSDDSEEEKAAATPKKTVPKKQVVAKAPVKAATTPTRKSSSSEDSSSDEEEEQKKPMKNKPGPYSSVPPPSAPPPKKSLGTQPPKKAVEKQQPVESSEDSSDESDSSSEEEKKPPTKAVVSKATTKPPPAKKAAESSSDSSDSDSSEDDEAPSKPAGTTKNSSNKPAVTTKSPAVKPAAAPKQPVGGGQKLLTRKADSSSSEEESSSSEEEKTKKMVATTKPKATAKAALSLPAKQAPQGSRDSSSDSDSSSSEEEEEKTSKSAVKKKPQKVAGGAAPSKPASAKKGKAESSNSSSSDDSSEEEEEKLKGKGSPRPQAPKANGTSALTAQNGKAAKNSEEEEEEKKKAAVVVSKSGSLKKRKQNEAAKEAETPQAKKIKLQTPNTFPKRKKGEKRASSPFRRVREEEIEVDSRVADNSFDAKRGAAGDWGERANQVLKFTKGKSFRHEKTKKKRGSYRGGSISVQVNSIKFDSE
UniProt Q9H081, sequence (Q9H081 whole entry, looked up): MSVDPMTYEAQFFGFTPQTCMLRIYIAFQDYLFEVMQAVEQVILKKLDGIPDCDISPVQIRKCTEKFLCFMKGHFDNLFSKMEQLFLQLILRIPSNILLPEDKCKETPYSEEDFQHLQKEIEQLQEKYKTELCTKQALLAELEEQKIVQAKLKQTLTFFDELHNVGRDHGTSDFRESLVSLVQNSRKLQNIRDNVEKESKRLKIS
UniProt P15531, sequence (P15531 whole entry, looked up): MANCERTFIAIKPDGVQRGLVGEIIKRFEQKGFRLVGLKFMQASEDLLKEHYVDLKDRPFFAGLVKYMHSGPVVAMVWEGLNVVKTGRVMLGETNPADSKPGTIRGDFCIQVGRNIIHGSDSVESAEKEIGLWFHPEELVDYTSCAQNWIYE
UniProt P35749, sequence (P35749 whole entry, looked up): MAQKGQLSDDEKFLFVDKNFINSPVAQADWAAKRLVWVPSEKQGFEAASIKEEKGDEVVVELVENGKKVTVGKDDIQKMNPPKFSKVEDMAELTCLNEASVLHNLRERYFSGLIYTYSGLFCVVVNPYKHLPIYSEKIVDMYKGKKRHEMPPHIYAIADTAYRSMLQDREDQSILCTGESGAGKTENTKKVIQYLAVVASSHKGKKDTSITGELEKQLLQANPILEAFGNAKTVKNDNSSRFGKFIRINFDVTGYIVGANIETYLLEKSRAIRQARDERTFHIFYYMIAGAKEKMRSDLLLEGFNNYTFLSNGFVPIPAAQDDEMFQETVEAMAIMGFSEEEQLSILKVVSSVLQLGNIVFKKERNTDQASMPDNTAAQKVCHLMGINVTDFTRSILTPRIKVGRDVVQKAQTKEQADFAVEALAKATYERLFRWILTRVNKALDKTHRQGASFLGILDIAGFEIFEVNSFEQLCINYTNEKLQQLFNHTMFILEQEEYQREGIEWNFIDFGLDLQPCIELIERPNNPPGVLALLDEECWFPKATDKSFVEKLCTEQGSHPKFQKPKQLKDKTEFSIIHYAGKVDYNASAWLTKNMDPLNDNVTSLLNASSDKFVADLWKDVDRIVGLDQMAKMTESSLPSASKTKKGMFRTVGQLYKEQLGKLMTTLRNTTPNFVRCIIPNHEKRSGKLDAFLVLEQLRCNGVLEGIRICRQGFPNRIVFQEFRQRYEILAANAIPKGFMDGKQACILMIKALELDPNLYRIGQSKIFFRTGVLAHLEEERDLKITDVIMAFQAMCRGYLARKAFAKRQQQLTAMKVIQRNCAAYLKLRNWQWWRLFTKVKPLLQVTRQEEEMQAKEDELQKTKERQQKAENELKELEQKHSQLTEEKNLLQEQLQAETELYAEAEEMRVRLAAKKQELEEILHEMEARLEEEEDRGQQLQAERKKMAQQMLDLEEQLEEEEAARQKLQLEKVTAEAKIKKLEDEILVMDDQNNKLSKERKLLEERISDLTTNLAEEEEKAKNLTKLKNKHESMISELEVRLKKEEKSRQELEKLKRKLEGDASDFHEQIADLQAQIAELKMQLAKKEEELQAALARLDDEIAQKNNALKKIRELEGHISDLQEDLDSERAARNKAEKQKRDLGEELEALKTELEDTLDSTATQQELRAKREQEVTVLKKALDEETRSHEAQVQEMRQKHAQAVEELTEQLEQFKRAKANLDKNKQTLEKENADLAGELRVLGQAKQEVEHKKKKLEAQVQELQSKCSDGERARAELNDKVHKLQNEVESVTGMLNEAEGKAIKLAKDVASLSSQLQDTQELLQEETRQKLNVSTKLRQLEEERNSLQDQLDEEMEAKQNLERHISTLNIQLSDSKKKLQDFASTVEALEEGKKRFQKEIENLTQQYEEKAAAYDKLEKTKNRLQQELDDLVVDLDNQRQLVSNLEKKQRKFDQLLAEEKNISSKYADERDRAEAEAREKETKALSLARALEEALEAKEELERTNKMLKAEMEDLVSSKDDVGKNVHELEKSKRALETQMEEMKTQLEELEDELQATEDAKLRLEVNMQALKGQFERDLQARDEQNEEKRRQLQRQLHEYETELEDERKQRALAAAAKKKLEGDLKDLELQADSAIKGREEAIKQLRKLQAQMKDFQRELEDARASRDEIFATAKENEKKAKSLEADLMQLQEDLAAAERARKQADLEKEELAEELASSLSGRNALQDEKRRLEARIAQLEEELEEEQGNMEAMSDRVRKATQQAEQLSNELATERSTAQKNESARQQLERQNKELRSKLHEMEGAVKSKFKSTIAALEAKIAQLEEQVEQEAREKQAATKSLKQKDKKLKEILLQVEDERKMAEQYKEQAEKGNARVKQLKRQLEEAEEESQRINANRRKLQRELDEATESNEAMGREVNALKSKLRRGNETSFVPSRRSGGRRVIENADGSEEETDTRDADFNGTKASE
UniProt Q9BRA0, sequence (Q9BRA0 whole entry, looked up): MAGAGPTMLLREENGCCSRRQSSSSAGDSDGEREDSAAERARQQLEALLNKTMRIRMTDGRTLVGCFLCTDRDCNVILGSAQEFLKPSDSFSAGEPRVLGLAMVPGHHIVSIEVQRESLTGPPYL
UniProt O00566, sequence (O00566 whole entry, looked up): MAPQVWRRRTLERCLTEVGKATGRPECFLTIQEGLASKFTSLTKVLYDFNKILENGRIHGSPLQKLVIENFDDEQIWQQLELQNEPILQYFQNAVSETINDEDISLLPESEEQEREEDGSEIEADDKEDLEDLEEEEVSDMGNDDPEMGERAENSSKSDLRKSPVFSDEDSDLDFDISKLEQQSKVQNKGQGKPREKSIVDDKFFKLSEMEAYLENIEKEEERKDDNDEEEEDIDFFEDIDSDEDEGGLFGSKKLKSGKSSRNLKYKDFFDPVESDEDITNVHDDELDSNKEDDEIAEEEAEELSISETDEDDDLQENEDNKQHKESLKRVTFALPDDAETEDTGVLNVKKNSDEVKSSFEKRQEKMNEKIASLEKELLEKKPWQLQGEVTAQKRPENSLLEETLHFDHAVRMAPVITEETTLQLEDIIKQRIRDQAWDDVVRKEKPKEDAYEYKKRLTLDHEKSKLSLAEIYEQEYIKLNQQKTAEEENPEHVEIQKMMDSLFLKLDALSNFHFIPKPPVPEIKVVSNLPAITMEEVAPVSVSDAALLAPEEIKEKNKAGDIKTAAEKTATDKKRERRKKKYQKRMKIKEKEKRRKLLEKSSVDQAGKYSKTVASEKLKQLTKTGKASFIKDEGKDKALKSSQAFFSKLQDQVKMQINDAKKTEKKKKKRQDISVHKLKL
UniProt P68402, sequence (P68402 whole entry, looked up): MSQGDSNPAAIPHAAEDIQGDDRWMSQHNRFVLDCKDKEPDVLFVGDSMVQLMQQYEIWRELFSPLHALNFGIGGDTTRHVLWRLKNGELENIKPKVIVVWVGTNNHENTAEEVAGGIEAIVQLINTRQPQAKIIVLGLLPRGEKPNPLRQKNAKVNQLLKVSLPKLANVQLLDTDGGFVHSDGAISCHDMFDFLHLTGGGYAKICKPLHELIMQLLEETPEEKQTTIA
UniProt Q9UBD5, sequence (Q9UBD5 whole entry, looked up): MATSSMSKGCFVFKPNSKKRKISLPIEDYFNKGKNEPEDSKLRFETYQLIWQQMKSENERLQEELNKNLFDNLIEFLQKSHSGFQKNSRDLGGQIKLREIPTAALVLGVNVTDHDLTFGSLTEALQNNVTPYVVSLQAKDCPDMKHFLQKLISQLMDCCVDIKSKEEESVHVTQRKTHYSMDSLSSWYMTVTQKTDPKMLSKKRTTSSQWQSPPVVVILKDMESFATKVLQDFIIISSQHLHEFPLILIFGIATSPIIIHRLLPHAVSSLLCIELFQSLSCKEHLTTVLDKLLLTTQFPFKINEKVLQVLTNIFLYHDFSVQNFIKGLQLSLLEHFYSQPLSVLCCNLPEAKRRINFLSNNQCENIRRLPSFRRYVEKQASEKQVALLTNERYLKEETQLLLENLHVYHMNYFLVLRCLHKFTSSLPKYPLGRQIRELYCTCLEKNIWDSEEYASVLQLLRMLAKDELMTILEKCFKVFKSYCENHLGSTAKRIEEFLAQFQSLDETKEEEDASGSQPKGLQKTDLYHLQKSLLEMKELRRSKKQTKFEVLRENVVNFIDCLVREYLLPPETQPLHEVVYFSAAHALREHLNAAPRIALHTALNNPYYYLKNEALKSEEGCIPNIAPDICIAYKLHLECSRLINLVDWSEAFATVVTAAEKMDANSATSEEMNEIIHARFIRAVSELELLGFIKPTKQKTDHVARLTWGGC
UniProt Q9H1E3, sequence (Q9H1E3 whole entry, looked up): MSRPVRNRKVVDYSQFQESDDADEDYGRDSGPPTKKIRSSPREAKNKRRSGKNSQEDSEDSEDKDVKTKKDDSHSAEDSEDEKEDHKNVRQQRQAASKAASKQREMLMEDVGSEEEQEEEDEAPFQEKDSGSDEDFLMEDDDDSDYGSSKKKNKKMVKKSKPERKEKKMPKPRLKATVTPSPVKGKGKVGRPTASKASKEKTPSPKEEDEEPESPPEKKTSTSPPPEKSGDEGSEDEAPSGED

log2 fold change, inactive:
NT5DC1 (UniProt Q5TFE4) 0.039
MPHOSPH10 (UniProt O00566) 0.082
NDUFB10 (UniProt O96000) 0.003
NA, A0A096LPI6 0.027
MITD1 (UniProt Q8WV92) -0.133
MYH11 isoform 2 (UniProt P35749) -0.047
MSH2 (UniProt P43246) -0.006
MRPS25 (UniProt P82663) 0.029
MITF (UniProt O75030) -0.085
NAA38 isoform 2 (UniProt Q9BRA0) 0.13
NPC1 (UniProt O15118) 0.023
NUP107 (UniProt P57740) -0.072
NFATC3 (UniProt Q12968) 0.153
MYSM1 (UniProt Q5VVJ2) 0.141
NUDCD2 (UniProt Q8WVJ2) -0.005
MPP1 (UniProt Q00013) 0.056
NUCKS1 (UniProt Q9H1E3) -0.02
OAT (UniProt P04181) -0.012
NDUFAF6 (UniProt Q330K2) -0.121
MIS12 (UniProt Q9H081) -0.003
NFE2 (UniProt Q16621) -0.055
MRPS27 isoform 2 (UniProt Q92552) -0.029
NOLC1 isoform 2 (UniProt Q14978) 0.062
NCBP2AS2 (UniProt Q69YL0) -0.017
MRPS6 (UniProt P82932) 0.046
MLX (UniProt Q9UH92) -0.17
MRPS17 (UniProt Q9Y2R5) 0.118
ORC3 (UniProt Q9UBD5) -0.144
NME1 isoform 2 (UniProt P15531) 0.031
PAFAH1B2 (UniProt P68402) 0.022
NBN (UniProt O60934) 0.009
P4HA2 (UniProt O15460) 0.021
OPA1 isoform 2 (UniProt O60313) -0.008
MTHFD1, A0A384N5Y3 0.051
NOP58 (UniProt Q9Y2X3) 0.085
